Sm TGR block = S. mansoni TGR enzyme inhibition; Q962Y6; purified TGR, DTNB reduction, TNB absorbance 405 nm; Potency, µM (series often up to 114 µM), actives largely listed as inhibitors; actives 3% (n = 360,000); AID 485364; also: nearly all actives have a fitted effect of over 60% in size
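First, TGR (20 nM dispensed) and NADPH were mixed with compound. Second, a 15 min room-temperature incubation followed. Third, further NADPH and then DTNB were added to start the reaction. Finally, TNB absorbance was monitored kinetically.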
RE007 growth inh = less growth of the S. pombe RE007 Vpr strain | S. pombe RE007 Vpr strain, BacTiter-Glo ATP luminescence, 24 h | Potency, µM (highest dose often 92.2 µM), hits mostly inhibitors | actives 0.21% (n = 360,000); active = well fitted falling curve with a large enough effect; inconclusive = small, poorly fitted or top-dose-only effect; inactive = no such curve, though single readings can be large or run the other way; also: nearly all actives have a fitted effect of over 50% in size
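Fission yeast RE007 carrying one integrated HIV-1 vpr copy, seeded at OD 0.01 in PMG+AL medium with 23 nL pinned compound. Grown 24 h at 30 degrees; viability read by BacTiter-Glo luminescence after 5 min.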
TbPYK inhibitor = blocks Trypanosoma brucei pyruvate kinase; Q57TT1; TbPYK enzyme, Kinase-Glo Plus ATP luminescence, 45 min; Potency, µM (top dose mostly 76.8 µM), most hits filed as inhibitors; actives 0.12% (n = 410,000); AID 624173; also: nearly all actives have a fitted effect of over 50% in size
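TbPYK + substrate in 50 mM TEA pH 7.2, 100 mM KCl, 10 mM MgCl2, 0.05% BSA, 0.01% Tween-20; cpd pinned; ADP 130 uM final; 45 min RT; Kinase-Glo Plus 10 min; luminescence endpoint.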
FMDV antiviral = blocks foot and mouth disease virus | FMDV antiviral cell-based qHTS | Potency, µM (highest dose often 57.9 µM), most hits filed as inhibitors | actives 1.2% (n = 410,000) | AID 1159524; calls by dose curve; tested in HEK293T cells; also: read-out not given here; nearly all actives have a fitted effect of over 45% in size
Each line names hits and unclear results; the compound was inactive in the other large screens. This is a sample that favours compounds with a hit; in the whole collection about 3.7% have one here. Unless noted, calls follow the shape of the dose curve; as a rule, active = well fitted curve in the direction sought with a large enough effect; inconclusive = small, poorly fitted or top-dose-only effect, or another doubt; inactive = no such curve, though single readings can be large; an effect the other way counts as inactive or inconclusive.

O=C(NCCc1nnc2n1CCN(Cc1ccsc1)CC2)c1ccc(F)cc1	none (no result: Sm TGR block, RE007 growth inh, TbPYK inhibitor)
C=CCSc1nc2ccccc2n1C(=O)/C=C/c1cc(OC)c(OC)c(OC)c1	FMDV antiviral 8.91µM
C#CCOCCOCCOCCNc1nc(N2CCN(C(=O)CCCCCCCCCCNC(=O)[C@H]([C@@H](C)CC)n3cc(CCCCN=C(N)N)nn3)CC2)nc(N2CCN(C(=O)CCCCCCCCCCNC(=O)[C@H](CCCCN)n3cc(C)nn3)CC2)n1	Sm TGR block 40µM, FMDV antiviral 35µM
CCOc1ccccc1CNC(=O)c1cccn1-c1nnc(N2CCCC2)s1	none (no result: RE007 growth inh)
C#CCOCCOCCOCCNc1nc(N2CCN(C(=O)CCCCCCCCCCNC(=O)[C@H]([C@@H](C)CC)n3cc(CCCCCN)nn3)CC2)nc(N2CCN(C(=O)CCCCCCCCCCNC(=O)[C@H](CCCCN)n3cc(CCCC(=O)O)nn3)CC2)n1	FMDV antiviral inconclusive
COc1cccc(NC(=O)Cn2cc(S(=O)(=O)Cc3ccccc3F)c3ccccc32)c1	none (no result: RE007 growth inh)
O=C(Nc1cccc(Cl)c1Cl)c1cc(S(=O)(=O)N2CCC3(CC2)OCCO3)ccc1F	none (no result: RE007 growth inh)
CCOc1ccccc1CN(CCc1ccc2c(c1)OCO2)Cc1cc(OC)c(OC)cc1OC	none (no result: RE007 growth inh)
Cc1ccc(C2Nc3cccc4cccc(c34)N2)s1	Sm TGR block 18µM (no result: RE007 growth inh)
Cc1cccc(Nc2nc(N)nc(CCl)n2)c1C	none
COc1cccc(-c2nn3c(=O)cc(CN4CCN(S(=O)(=O)c5ccc(C)cc5)CC4)nc3s2)c1	none (no result: RE007 growth inh)
N#CCCS(=O)(=O)c1nnnn1-c1ccccc1	Sm TGR block 7.08µM (no result: RE007 growth inh, TbPYK inhibitor, FMDV antiviral)
Cc1ccc(C(=O)C2=C(O)C(=O)N(Cc3cccnc3)C2c2ccc(Cl)cc2)o1 (stereo not drawn)	FMDV antiviral 16µM
CC(C)c1cc(CN2CCN(CCC#N)CC2)cc(C(C)C)c1O	Sm TGR block 22µM
CCc1ccc(NC(=O)C(=O)NCC(c2cccnc2)N2CCc3ccccc3C2)cc1 (stereo not drawn)	FMDV antiviral 10µM (no result: RE007 growth inh)
CCN1C(=O)S/C(=C/c2ccc(Sc3nc4ccccc4[nH]3)o2)C1=O	FMDV antiviral 16µM (no result: RE007 growth inh)
C#CCOCCOCCOCCNc1nc(N2CCN(C(=O)CCCCCCCCCCNC(=O)[C@H](CO)n3cc(CCCSC)nn3)CC2)nc(N2CCN(C(=O)CCCCCCCCCCNC(=O)[C@@H]([C@H](C)O)n3cc(C)nn3)CC2)n1	Sm TGR block 45µM (no result: RE007 growth inh, TbPYK inhibitor, FMDV antiviral)
Cn1c(N)c(C(=O)CCl)c(=O)n(Cc2ccccc2)c1=O	Sm TGR block 11.2µM, FMDV antiviral 28.2µM
CC(C)CC1NC(C(=O)O)Cc2c1[nH]c1ccccc21 (stereo not drawn)	none
O=C(NCc1ccco1)C(c1cccs1)N(C(=O)C1COc2ccccc2O1)c1cccc(O)c1 (stereo not drawn)	Sm TGR block 35µM
CCCCCc1c(-c2ccc(Br)cc2)ncn1CCc1ccccc1OC	RE007 growth inh inconclusive, FMDV antiviral inconclusive (no result: Sm TGR block)
O=C(Nc1ccc(Cl)cc1C(=O)Nc1ccncc1)c1ccco1	Sm TGR block 40µM
CCOc1ccc(C(=O)NCC(c2ccc(Cl)cc2)N2CCCCC2)cc1 (stereo not drawn)	none (no result: RE007 growth inh)
COc1ccccc1-n1c(-c2ccccc2)n[nH]c1=S	TbPYK inhibitor 6.3µM (no result: Sm TGR block)
COc1ccc(C(=O)N2CCn3c2nc2ccccc23)cc1	none
CCOC(=O)/C(=C\c1ccc(OC(F)F)cc1)C1=Nn2c(nnc2-c2ccc(Cl)cc2)SC1	TbPYK inhibitor inconclusive, FMDV antiviral 13µM
COc1ccc(Cl)cc1C(=O)Nc1nc2ccccc2[nH]1	FMDV antiviral 11.2µM
Cc1cnccc1CN(C)Cc1cn(C)nc1-c1cccc(Cl)c1	Sm TGR block inconclusive
COc1ccc([N+](=O)[O-])c(S(=O)(=O)c2ccccc2)n1	Sm TGR block 0.1µM, RE007 growth inh inconclusive, FMDV antiviral 31.6µM
O=C(c1ccc2c(c1)N(Cc1ccccc1)C(=O)c1ccccc1S2(=O)=O)N1CCOCC1	none (no result: RE007 growth inh)
CN1CCN(CC(=O)Nc2nc(-c3ccccc3)cs2)CC1	none
Cc1c(C(=O)N(C)C)sc2c1c(=O)n(-c1ccc(Cl)c(Cl)c1)c(=O)n2CC(=O)N1CCCCC1C (stereo not drawn)	none (no result: RE007 growth inh)
CC1=C(C#N)C(=O)NC(=O)/C1=C\c1ccc(-c2cc(C)c(C)cc2[N+](=O)[O-])o1	Sm TGR block 3.55µM, RE007 growth inh inconclusive, FMDV antiviral inconclusive
COc1cc(/C=N/Nc2ccccc2)ccc1O	Sm TGR block 40µM
COc1ccccc1CNC(=O)CCS(=O)(=O)c1cccs1	Sm TGR block 35µM
Cc1ccc(CNC(=O)[C@H](C)N2C(=O)N3CCc4c([nH]c5ccccc45)[C@@]3(C)C2=O)cc1	FMDV antiviral inconclusive
COC(=O)C1=C(c2ccc(C(C)=O)cc2)C[C@@H]2CC[C@H]1N2C	none
O=c1c2ccccc2c(-c2ccc(O)cc2)nn1-c1cccc(C(F)(F)F)c1	FMDV antiviral 40µM (no result: RE007 growth inh)
CN(C)c1ccc(/C=N/n2c(-c3cccnc3)n[nH]c2=S)cc1	TbPYK inhibitor 2.8µM (no result: Sm TGR block)
COc1ccc(-c2nc(CS(=O)CC(=O)NC3CCCC3)c(C)o2)cc1OC (stereo not drawn)	Sm TGR block 20µM
COc1ccc(CCNC(=O)CSc2nnc(-c3ccco3)c(-c3ccco3)n2)cc1OC	Sm TGR block 2.24µM (no result: RE007 growth inh, TbPYK inhibitor, FMDV antiviral)
O=C(CSc1nnc(-c2ccc(S(=O)(=O)N3CCCC3)cc2)o1)NCc1ccco1	Sm TGR block 44.7µM
CCOC(=O)c1c(CSc2ccc(C)cc2)oc2ccc(O)cc12	RE007 growth inh inconclusive, FMDV antiviral 22µM
COc1ccccc1CNC(=O)CN(C)c1nn2c(=O)cc(C)nc2s1	none (no result: RE007 growth inh)
C/C=C1/C[N@@+]2(C)CC[C@]34C(=C(C=O)[C@H]1C[C@H]32)Nc1ccccc14	none (no result: Sm TGR block, RE007 growth inh, TbPYK inhibitor)
CC1=CC(c2ccc(Cl)cc2)n2nc(NC(=O)CCCC(=O)O)nc2N1 (stereo not drawn)	Sm TGR block 22µM
